# Compound activity: PubChem, several laboratories
# Rv3671c protease = Rv3671c serine protease inhibitors, primary screen, biochemical, fluorescence polarization, M. tuberculosis H37Rv; inhibition, % at 5.96 µM; hit rate 0.048% among 320,000; in the data active means inhibition above about 38%;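 further: extracellular domain of Rv3671c used as enzyme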
# Target sequence (P9WHR9 whole entry, looked up, the tested form may be a part): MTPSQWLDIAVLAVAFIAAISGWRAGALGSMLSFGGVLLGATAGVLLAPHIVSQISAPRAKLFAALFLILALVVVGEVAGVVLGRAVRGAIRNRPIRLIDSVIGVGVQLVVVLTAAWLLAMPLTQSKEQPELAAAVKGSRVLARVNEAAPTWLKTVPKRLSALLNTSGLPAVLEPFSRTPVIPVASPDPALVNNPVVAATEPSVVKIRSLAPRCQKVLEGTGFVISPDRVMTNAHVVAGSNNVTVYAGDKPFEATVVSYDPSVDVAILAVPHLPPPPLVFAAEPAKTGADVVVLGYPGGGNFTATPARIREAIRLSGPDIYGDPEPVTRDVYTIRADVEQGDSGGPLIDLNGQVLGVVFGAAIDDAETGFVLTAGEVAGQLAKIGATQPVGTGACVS
# GDH-TPI counter-1 = GDH-TPI coupling enzyme inhibitors, primary screen, artefact control for M. tuberculosis FBA inhibitor project, biochemical, absorbance, full deck; AID 588335, 2011; GDH-TPI coupled enzyme counterscreen, NADH absorbance; inhibition, % at 4.8 µM; hit rate 1.2% among 360,000; in the data active means inhibition above about 30%
# UGM FP inh = M. tuberculosis UGM enzyme inhibitors, primary screen, biochemical, fluorescence polarization, single point; purified UGM, fluorescence polarization probe displacement; inhibition, % at 10 µM; hit rate 0.06% among 320,000; UDP-galactopyranose mutase (Mycobacterium tuberculosis (strain ATCC 25618 / H37Rv)), …; in the data active means inhibition above about 10%, passing the limit was not always enough
# Mtb betalactam = beta-lactam sensitization of Mtb H37Rv, H37Rv; M. tuberculosis H37Rv growth with meropenem, percent inhibition; AID 434955, 2010; inhibition, % at 25 µM; hit rate 0.27% among 330,000; call rule not given here;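 further: growth measured after seven days incubation then overnight dye step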
# FBA Mtb inh = Mtb FBA enzyme inhibitors, primary screen, biochemical, fluorescence, strain H37Rv | Fructose-bisphosphate aldolase (Mycobacterium tuberculosis (strain ATCC 25618 / H37Rv)), … | purified M. tuberculosis FBA, fluorescence read-out | inhibition, % at 1 µM | hit rate 2.3% among 360,000 | AID 588726, 2011
# RecA splice inh = Mtb RecA intein splicing inhibitors, primary screen, biochemical, fluorescence, HTS; cell-free RecA intein splicing; inhibition, % (concentration not given with the values); hit rate 0.75% among 290,000; in the data active means inhibition above about 30%
# Mtb FBA inh conf = M. tuberculosis aldolase blockers, biochemical, fluorescence, strain H37Rv, confirmation. hit rate 78% among 5,600. purified M. tuberculosis FBA, fluorescence read-out. shares compounds with FBA Mtb inh. inhibition, % at 1 µM
# GDH-TPI counter-2 = GDH-TPI coupling enzyme inhibitors, artefact control for M. tuberculosis FBA inhibitor project, biochemical, fluorescence, high throughput | shares compounds with FBA Mtb inh | GDH-TPI coupled enzyme counterscreen | inhibition, % at 1 µM | hit rate 81% among 5,600 | AID 652141, 2013; in the data active means inhibition above about 10%
# Hits are given with their value; n = inactive; x = no result given; + = active, no number. An excerpt weighted towards active compounds, which were near 4% of everything screened. Unless noted, no stated cut-off is given here; in the data, active means inhibition above about 27%; inactive means the rest.
SMILES,Rv3671c protease,GDH-TPI counter-1,UGM FP inh,Mtb betalactam,FBA Mtb inh,RecA splice inh,Mtb FBA inh conf,GDH-TPI counter-2
COc1ccc2oc(C(=O)OC(C)C(=O)N3C(C)CCCC3C)c(C)c2c1 (stereo not given),n,n,n,n,62,x,51,31
CC1=C(C(=O)N(C(C)C)C(C)C)CC(CC(=O)NCc2ccco2)C(=O)N1Cc1ccccc1 (stereo not given),x,x,x,x,n,x,x,x
Cc1ccc(N(CC(=O)NCc2ccccc2)C(=O)c2csnn2)c(C)c1,n,n,n,n,n,n,x,x
COCC(=O)N1CCC(Oc2ccc(C(=O)N(C)CCCC3CCCC3)cc2)CC1,n,n,n,n,n,n,x,x
CCC(C)NC(=O)c1cc2c(=O)[nH]c3ccc(C)cc3c2s1 (stereo not given),n,n,n,n,69.6,n,89.4,64.8
O=C(NCc1ccccc1Cl)C1=CC=CN2CCS(=O)(=O)N=C12,n,n,n,n,36,x,+,+
CC(=O)n1c(-c2ccccc2)c(-c2ccccc2)n(C)c1=O,n,n,n,n,50,n,78,50
C/C(CC(=O)Nc1ccccn1)=N\NC(=O)c1ccc2ccccc2c1,n,n,n,n,n,n,x,x
N=c1oc2ccc3ccccc3c2cc1-c1nc(-c2ccccc2)cs1,n,n,n,n,n,n,x,x
CCn1nc2cc(C(=O)NCCc3cccs3)ccc2c1OC,n,n,n,n,41,n,+,196
Cc1ccc(/C=N/NC(=O)c2nnn(-c3nonc3N)c2-c2cccs2)cc1,n,n,n,n,n,n,x,x
CC(OC(=O)c1cccnc1Cl)C(=O)Nc1ccc2c(c1)OCCO2 (stereo not given),n,n,n,n,35,x,161,130
CCOc1ccc(NC(=O)CN(C)C(=O)c2cc([N+](=O)[O-])ccc2Sc2ccccc2)cc1OCC,x,n,x,x,n,x,x,x
COc1cccc(COc2ccc3c(C)cc(=O)oc3c2)c1,n,n,n,n,n,n,x,x
Nc1c(C(=O)NCCN2CCOCC2)c2nc3ccccc3nc2n1CCc1ccccc1,n,n,n,n,94.1,n,45.9,34.2
CCCCn1c(=O)cc(C)n(-c2ccccc2)c1=O,n,n,n,n,n,n,x,x
COc1ccc(OC)c(/C=N/NC(=O)c2c(C)nc3ccc(C)cn23)c1,n,n,n,n,77.8,n,104.6,88.4
Cc1ccc(NC(=O)c2ccccc2F)nc1,n,n,n,n,33,n,96,78
O=C(CN1CCOCC1)Nc1c2c(nc3ccccc13)N(Cc1ccccc1)CC2,n,n,n,n,44,n,60,51
CCC(C)(C)n1nnnc1C(c1cc2cc3c(cc2[nH]c1=O)OCO3)N1CCN(C)CC1 (stereo not given),n,n,n,n,59.3,n,32.4,28.3
N#Cc1ccc(CNc2cnccn2)cc1,n,n,n,n,68.6,n,n,n
CC(C)(C)OC(=O)N1CCC[C@H]1C(=O)N/N=C/c1ccc2nccnc2c1,n,n,n,n,n,n,x,x
Cc1ccc(S(=O)(=O)Cc2cn3cccnc3n2)cc1,x,n,x,x,92,n,50,32
CC[C@]12c3[nH]c4cc(-c5ccco5)ccc4c3CCN1C(=O)[C@@H](CC(=O)NC/C=C(\C)CCC=C(C)C)C[C@@H]2C(=O)N1CCN(C(=O)C2CC2)CC1,x,n,x,x,n,x,x,x
CCCCc1cc(=O)oc2cc(OCC(=O)N3CCOCC3)ccc12,n,n,n,n,30,n,139,101
